Sampled rows, rich in hits. Any-hit rate of the full collection: about 2.7%.
A549 tox: counter-screen for Nrf2 inhibitors: cytotoxicity in A549 cells | 390,000 compounds, 0.16% hits | Potency, µM (top dose mostly 46 µM), without a hit: at the highest dose activity change, negative = cytotoxicity, usual class: inhibitors | A549 ARE-Fluc cells, CellTiter-Fluor viability, 18-24 h | AID 504648; also: potency is read from the fitted curve at half-maximal effect; % is scaled to controls: 0 for no effect and ±100 for the full control effect
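A549 ARE_Fluc cells in 5% FBS OPTI-MEM were exposed to compounds in concentration-response for 18-24 h at 37 deg C. Viability was read by CellTiter-Fluor fluorescence (Ex 405/Em 525) after 30 min, before the luciferase read.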
ALOX12 inh: blocks human arachidonate 12S-lipoxygenase. P18054. purified 12hLO, xylenol orange hydroperoxide absorbance. Potency, µM (highest dose often 108 µM), inactives show top-dose activity change, negative = inhibition, actives largely listed as inhibitors. 580,000 compounds, 1.1% hits. AID 1671190; also: potency is read from the fitted curve at half-maximal effect; % is scaled to controls: 0 for no effect and ±100 for the full control effect
Target sequence (P18054 whole entry, looked up): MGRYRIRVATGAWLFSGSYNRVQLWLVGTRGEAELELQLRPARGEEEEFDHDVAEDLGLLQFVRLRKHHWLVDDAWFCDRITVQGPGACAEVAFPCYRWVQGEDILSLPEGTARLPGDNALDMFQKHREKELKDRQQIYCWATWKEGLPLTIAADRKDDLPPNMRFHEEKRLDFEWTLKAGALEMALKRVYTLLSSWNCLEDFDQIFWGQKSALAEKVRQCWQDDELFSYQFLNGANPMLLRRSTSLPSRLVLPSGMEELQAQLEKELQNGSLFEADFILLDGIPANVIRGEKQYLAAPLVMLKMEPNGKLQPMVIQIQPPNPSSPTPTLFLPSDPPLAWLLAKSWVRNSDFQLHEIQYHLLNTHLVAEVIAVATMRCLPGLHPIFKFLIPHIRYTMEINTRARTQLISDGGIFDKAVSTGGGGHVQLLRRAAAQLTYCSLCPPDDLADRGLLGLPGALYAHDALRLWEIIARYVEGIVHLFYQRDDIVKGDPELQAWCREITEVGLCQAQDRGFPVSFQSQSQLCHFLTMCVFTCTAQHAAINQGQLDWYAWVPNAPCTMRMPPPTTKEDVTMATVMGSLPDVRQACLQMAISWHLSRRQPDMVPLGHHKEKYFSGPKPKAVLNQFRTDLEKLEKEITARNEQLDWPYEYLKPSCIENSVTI
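Purified human 12hLO at 150 nM in 25 mM Hepes, 0.01% Triton X-100, pH 7.0, preincubated 15 min at room temperature with compound. Reaction started with 40 uM arachidonic acid, 30 min at room temperature. Hydroperoxide measured by Fe-xylenol orange, 573/405 nm absorbance ratio.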
Nrf2 block: blocks Nrf2 signaling | A549 ARE-Fluc reporter, luciferase luminescence, 18-24 h | Potency, µM (titrated, usually from 46 µM), without a hit: at the top dose activity change, negative = inhibition, hits mostly inhibitors | 360,000 compounds, 2.1% hits; also: potency is read from the fitted curve at half-maximal effect; % is scaled to controls: 0 for no effect and ±100 for the full control effect; nearly all actives have a fitted effect of over 60% in size
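Two sequential reads on A549 ARE_Fluc cells exposed to compound for 18-24 h: a CellTiter-Fluor fluorescence read for viability, then a luciferase luminescence read for Nrf2/ARE activity.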
IDH1 R132H inh: inhibitors of human mutant IDH1 R132H; Potency, µM (top dose mostly 76.6 µM), without a hit: at the top dose activity change, negative = inhibition, most hits filed as inhibitors; IDH1-R132H enzyme, NADPH consumption, diaphorase/resazurin fluorescence; 390,000 compounds, 0.093% hits; O75874; also: potency is read from the fitted curve at half-maximal effect; % is scaled to controls: 0 for no effect and ±100 for the full control effect; nearly all actives have a fitted effect of over 65% in size
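IDH1-R132H (0.5 ug/mL dispensed) in pH 7.5 Tris buffer was preincubated 30 min with compound, then given a substrate mix of 0.016 mM NADPH and 2 mM alpha-KG for 80 min at room temperature; remaining NADPH was read by diaphorase/resazurin fluorescence.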
LDHA inh: LDHA (human) enzyme inhibition. activity change, % (values are at about 110 or 230 µM). 480,000 compounds, 0.15% hits. purified LDHA, NADH/diaphorase-resazurin fluorescence; stronger effect = lower value. AID 1347041; in the data active = activity change below about -30%; inconclusive = mostly about -25% to -30%;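 also: plate controls were DMSO wells for no effect and wells without enzyme for full effect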
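LDH5 2 nM; NADH 0.06 mM, pyruvate 0.2 mM; 200 mM Tris pH 7.4, EDTA, Tween-20; 5 min RT. Detection: diaphorase 0.133 mg/mL + resazurin 37 µM, fluorescence ex540/em590 at 0 and 20 min; normalized to enzyme-free and DMSO wells.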
Nrf2 activator: activators of Nrf2 (ARE) signaling; AREc32 ARE-luciferase reporter (MCF7-derived line), luminescence, 24 h; Potency, µM (titrated, usually from 46.1 µM), inactives show at the top dose activation, actives largely listed as activators; 410,000 compounds, 0.31% hits; AID 624171; also: potency is read from the fitted curve at half-maximal effect; % of control where 0% means no effect; nearly all actives have a fitted effect of over 65% in size
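Luciferase luminescence (Steady-Glo, 30 min at room temperature) served as the read-out of ARE activation in AREc32 cells treated with compounds for 24 hr at 37 deg C.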
An asterisk follows results filed as active; ? = inconclusive; . = not tested or not shown; [ ] = remark or other dose. Unless noted, calls follow the shape of the dose curve; as a rule, active = well fitted curve in the direction sought with a large enough effect; inconclusive = small, poorly fitted or top-dose-only effect, or another doubt; inactive = no such curve, though single readings can be large; an effect the other way counts as inactive or inconclusive.

SMILES	A549 tox	ALOX12 inh	Nrf2 block	IDH1 R132H inh	LDHA inh	Nrf2 activator
Cc1ccc(C(=O)CCC(=O)Nc2ccccc2C)cc1C	-13%	19%	-7%	1%	-5	2%
CC1=Nc2cc(C(=O)NCCCOC(C)C)ccc2Sc2ccccc21	-9%	2%	7%	10%	-6	0%
Cc1cc2oc(=O)cc(Cn3ncc(Cl)c(Cl)c3=O)c2cc1Cl	?	.	?	4%	-4	4µM*
Cc1ccccc1CCNC(=O)Cc1nn(C)c(=O)c2ccccc12	.	?	.	.	-2	.
Cc1ccc(NC(=O)CNCCCN2CCOCC2)cc1S(=O)(=O)N1CCCCC1	-4%	-37%	8%	-9%	-33*	0%
O=C(Nc1ccc2[nH]c3c(c2c1)CCCC3)c1ccco1	-7%	-1%	?	5%	-2	13µM*
Cc1ccc(NC(=O)c2ccc(=O)[nH]n2)cc1S(=O)(=O)Nc1ccccc1Cl	-2%	254%	-4%	-2%	-3	0%
Cc1nnc(N2C(=O)C(O)=C(C(=O)c3ccco3)C2c2ccc(C(C)(C)C)cc2)s1 (stereo not given)	-25%	7.9µM*	?	16%	1	0%
Cc1ccc(C(=O)OCC(=O)N(C)c2ccccc2)cc1F	.	25%	.	.	-22	.
Cc1cc(/C=C2\SC(=S)NC2=O)c(C)n1-c1cccc(O)c1	?	40µM*	12%	-1%	-12	5%
O=C(/C=C\NCC(=O)c1ccccc1)c1ccc2ccccc2c1	1%	35µM*	27%	5%	-4	6%
Cc1ccsc1-c1nc(-c2ccc3c(c2)CCO3)cs1	.	?	.	.	-2	.
Cc1ccc(/C(O)=C/c2nc3ccccc3oc2=O)cc1	-9%	-18%	-18%	8%	22	13µM*
COC(=O)Cc1ccc(NC(=S)Nc2ccccn2)cc1	-2%	40µM*	?	6%	-3	4%
CC(OC(=O)c1ccc(NC(=O)CC#N)cc1)C(=O)NC(c1ccccc1)c1ccccc1 (stereo not given)	2%	187%	10%	-2%	1	0%
CCOc1ccc(C(=O)N2CCC3(CC2)NC(=O)N(c2ccc(F)cc2)N3)cc1	.	2.2µM*	.	.	.	.
COc1ccc(Cl)cc1C(=O)Nc1ccc(-c2nnc3n2CCCCC3)cc1	-14%	-13%	23µM*	29%	-12	0%
COc1ccc(CN2CCN(C(=O)c3ccc(S(=O)(=O)N4CCCCCC4)cc3)CC2)cc1F	-20%	?	9.2µM*	5%	0	1%
COC[C@@H]1CN(Cc2ccc(F)cc2Cl)C[C@H]1C(=O)NC1CC1	.	53%	.	.	.	.
Cc1cc(Cl)ccc1OCCNC(=S)NC(=O)c1cccnc1	22%	0%	24%	9%	-4	0%
Cc1ccc(NC(=O)Cc2ccc(Cl)c(Cl)c2)cc1S(=O)(=O)N(C)C	-27%	-18%	?	2%	-1	0%
Cc1ccc(Sc2cnn(-c3ccccc3)c(=O)c2Cl)cc1	1%	458%	6%	7%	-2	5µM*
Cc1ccc(C2C(C(=O)c3cccs3)=C(O)C(=O)N2c2nncs2)cc1 (stereo not given)	.	2.2µM*	.	.	5	.
O=C(NC1CC1)c1cc(-c2ccco2)nc2ccccc12	1%	?	-8%	5%	1	13µM*
O=[N+]([O-])c1cc(-c2ccccc2)cc([N+](=O)[O-])c1O	?	?	16µM*	14%	0	4%
SMILES	A549 tox	ALOX12 inh	Nrf2 block	IDH1 R132H inh	LDHA inh	Nrf2 activator
COc1ccc(-n2cc(-c3ccccc3)[nH]c2=S)cc1	4%	?	13%	5%	-5	4%
Cc1ccc(S(=O)(=O)c2nc(-c3cccs3)oc2SC(C)C)cc1	-12%	1%	1%[9.27 µM]	5%	0	-1%
c1ccc(CNc2c(-c3cccc(SC4CCCCC4)c3)nc3ccccn23)cc1	-2%	14µM*	?	0%	0	-2%
CCONC(=O)C(C)Sc1cc(Cl)ccc1Cl (stereo not given)	.	-38%	.	.	-2	.
Cc1cccc(NC(=O)NC(=O)CN(C)Cc2ccccc2)c1C	.	30%	.	.	1	.
COc1ccc(C(=O)/C=C/c2cc(OC)c(O)c(OC)c2)c(F)c1	-2%	45µM*	-26%	6%	10	16µM*
Cc1noc(C)c1COc1cccc(C(=O)Nc2ccc(Br)cc2F)c1	?	-5%	23µM*	7%	-6	0%
CCC(C)C(=O)Nc1ccc(S(=O)(=O)N2CCCC2)cc1 (stereo not given)	0%	17%	-6%	0%	0	-1%
COc1cc(/C=C/C(=O)c2ccc(O)cc2)ccc1OCC#N	?	-20%	26µM*	-6%	-4	?
Cc1ccc(Cn2cc(-c3ccncc3)cc2C(=O)NC2CC2)cc1	.	28µM*	.	.	.	.
COc1ccc(C(=O)c2c(N)c(C(=O)Nc3ccccc3C(F)(F)F)c3ccccn23)cc1	.	16%	.	.	-2	.
Cc1cc(C)n2ncc(-c3noc(C(=O)NCc4ccco4)n3)c2n1	.	?	.	.	2	.
O=C1Nc2ccccc2CN(Cc2ccc(Cl)cc2)C12CCNC2 (stereo not given)	.	20µM*	.	.	.	.
Cn1c(=O)c2sccc2n(Cc2cccc(Br)c2)c1=O	-1%	4%	10µM*	-12%	1	0%
O=C(NCc1ccco1)C(Cc1ccccc1)N1C(=O)c2ccccc2C1=O (stereo not given)	-1%	0%	?	7%	0	?
CCOc1ccc(NC(=O)CSc2nc3cc(C)[nH]c3c(=O)n2C)cc1	.	4%	.	.	-4	.
Cc1nc(N2CCC(C(=O)Nc3cccc(Br)c3)CC2)c2c(C)c(C)oc2n1	.	?	.	.	3	.
O=C(OCCc1ccccc1)c1cc(O)c(O)c(O)c1	-3%	2.8µM*	4%	-14%	0	8%
CN(CC(=O)Nc1ccccc1C(F)(F)F)Cc1c(O)ccc2ccccc12	2%	7.1µM*	-6%	15%	-9	16%
COc1cccc(-c2csc(N3CCN(C(=S)Nc4ccccc4Cl)CC3)n2)c1	-11%	-9%	?	-3%	-2	3%
Cc1ccc(-c2cc(-c3ccccc3)c(C#N)c(N)n2)o1	6%	0.79µM*	-9%	-1%	1	21%
CCCCOc1ccc(C(=O)N(Cc2ccco2)Cc2ccco2)cc1	4%	18µM*	-16%	22%	1	15%
